High-throughput results deposited in PubChem by Paczesny and Yang Labs, IUPUI and University of Michigan.
ST2 IL33 inh: blocks human ST2 binding to IL-33; inhibition, % for hits at 17 µM; hit rate 2.3% among 78,000; Q01638; AlphaLISA ST2-Fc/biotin-IL-33 interaction, 1 h; in the data active = inhibition above about 30%
Target sequence (Q01638 whole entry, looked up): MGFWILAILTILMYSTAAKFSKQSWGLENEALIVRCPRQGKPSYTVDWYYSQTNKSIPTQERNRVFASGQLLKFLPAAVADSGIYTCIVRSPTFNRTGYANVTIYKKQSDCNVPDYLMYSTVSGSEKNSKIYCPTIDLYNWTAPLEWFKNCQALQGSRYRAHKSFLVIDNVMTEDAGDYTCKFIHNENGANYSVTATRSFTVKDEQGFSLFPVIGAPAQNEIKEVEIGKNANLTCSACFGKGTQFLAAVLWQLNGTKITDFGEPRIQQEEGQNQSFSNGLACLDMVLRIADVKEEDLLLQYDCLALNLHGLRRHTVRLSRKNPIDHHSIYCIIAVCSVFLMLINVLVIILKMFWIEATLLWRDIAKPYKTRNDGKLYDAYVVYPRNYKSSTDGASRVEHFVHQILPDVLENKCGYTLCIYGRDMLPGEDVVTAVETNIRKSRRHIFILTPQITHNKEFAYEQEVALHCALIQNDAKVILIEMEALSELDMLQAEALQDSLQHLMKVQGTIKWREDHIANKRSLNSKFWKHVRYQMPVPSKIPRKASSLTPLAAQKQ
Numbers without * were called inactive; i = inactive; ! = a repeat was not active. This is one part of a sample in which hits are shown more often than they occur.

SMILES	ST2 IL33 inh
CC(NC(=O)CN1C(=O)/C(=C\c2cccc(Cl)c2)Sc2ccccc21)c1ccccc1 (stereo unspecified)	i
CC1=C(C#N)C(=O)NC(=O)/C1=C\c1ccc(-c2cc(C)c(C)cc2[N+](=O)[O-])o1	34%*
N#C/C(=C\c1cc(Cl)ccc1O)c1nc2ccccc2[nH]1	35%*
CCOc1ccc(CNc2ccc3c(c2)ncn3C(C)(C)C)cc1	i
NC(=O)CSc1oc(-c2ccccc2)nc1S(=O)(=O)c1ccc(Cl)cc1	i
Cc1cccn2c(=O)c(C=Nc3ccccc3)c(NCc3ccccc3)nc12	39%*
CCOc1ccc(N2CN=c3s/c(=C/c4cccs4)c(=O)n3C2)cc1	i
C[C@H]1[C@@H]2[C@@H](O)C([C@H](C)C(=O)N3CCCC3)CC[C@@]2(C)CC[C@@H]1NC(=O)c1ccc(C#N)cc1 (stereo partly specified)	i
CCOC(=O)N1CCN(C(=O)c2ccc(N3CCC(NCCc4ccncc4)CC3)cc2)CC1	i
O=C(O)c1cccnc1SC1CC(=O)N(c2ccccc2Cl)C1=O (stereo unspecified)	i
COc1ccc(/C=C/C#N)cc1OC	i
NC(=O)[C@H](Cc1cccs1)NC(=O)C1=C[C@@H](NC(=O)c2ccc(F)c(Cl)c2)[C@@H](O)[C@H](O)C1	i
Cc1ccc(C(=O)n2nc(C)c(Sc3ccccc3)c2C)cc1	i
O=C(Nc1ccc2c(c1)OCO2)N1CCCC1c1ccccn1 (stereo unspecified)	i
CC1CCCC(C)N1C(=O)c1ccc([N+](=O)[O-])cc1 (stereo unspecified)	i
CCSC1=N/C(=C2\C=Cc3ccccc3N2CC)C(=O)S1	73%*
COc1ccc(S(=O)(=O)NCc2cccnc2)c(C)c1C	i
N#Cc1cccc(NC(=O)N[C@H]2[C@H](O)[C@@H](N3CCOCC3)[C@@H]3OC[C@H]2O3)c1	i
COc1ccc(CCNc2oc(COc3ccccc3C)nc2C#N)cc1OC	38%*
COc1ccc(-c2nnc([C@H]3CCN(CC4CCCCC4)C3)o2)cc1	i
COc1cc(Br)c(/C=C2/C(=O)N(c3ccc(Cl)c(Cl)c3)N=C2C)cc1OC	i
O=C(O)c1cc(N2C(=O)c3ccccc3C2=O)ccc1Cl	i
CCn1c(C(C)NC(=O)COC)nc2ccccc21 (stereo unspecified)	i
Cc1cc2ccccc2n1CCNS(C)(=O)=O	i
N=C1S/C(=C\c2ccc(O)cc2)C(=O)N1c1ccc(F)cc1	i
SMILES	ST2 IL33 inh
O=C(NCCCCCCNC(=O)NCc1ccc2c(c1)OCO2)NCc1ccc2c(c1)OCO2	i
O=C(Oc1ccc(Br)cc1)c1cc2ccccc2o1	i
COc1ccc(/C=C2/SC(=O)N(CC(=O)Nc3cc(C)on3)C2=O)cc1OC	35%*
O=C(CC1COCCN1)NCc1nnc2n1CCC2 (stereo unspecified)	i
Cn1cc(CC(=O)NCc2ccco2)c2ccccc21	i
CCOC(=O)c1cnc(NC(=O)N2C3CCCCC2CCC3)[nH]1	i
CN(c1ccc(Br)cc1)S(=O)(=O)c1cccc2cccnc12	i
Cc1cccn2c(=O)c3cc(C(=O)Nc4ccccc4F)sc3nc12	35%*
Cc1ccc(N2C(=O)C3Sc4[nH]c(=O)sc4C(c4ccccc4)C3C2=O)cc1 (stereo unspecified)	34%*
N#C/C(=C\c1ccc(-c2cccc(C(F)(F)F)c2)o1)C(=O)O	i
CC(C)CN1CC(OCc2cccc(F)c2)CN(C(=O)CC2NC(=O)c3ccccc32)CC1=O (stereo unspecified)	i
COc1cccc(/C=C2\C(=O)N(c3cccc(Cl)c3)N=C2C)c1	i
O=C(CN1CCN(Cc2ccc(Cl)cc2)C1=O)NCc1cccnc1	i
O=C([C@@H]1C[C@@H](O)CN1)N1CCC(Cc2nncn2-c2ccccc2)CC1	i
Cc1cccc(NC(=O)CN2C(=O)C(=O)c3ccccc32)c1	i
COc1ccc(OC)c(NC(=O)C(NS(=O)(=O)c2cccs2)C(C)C)c1 (stereo unspecified)	i
COc1ccc(C2C3=C(CCCC3=O)NC3=C2C(=O)c2ccccc23)cc1 (stereo unspecified)	i
O=C(O)CN=C(NS(=O)(=O)c1ccccc1)c1ccc(F)cc1	i
O=C1C(Nc2ccccc2)=CC(c2ccccc2F)N1c1ccccc1 (stereo unspecified)	i
Cc1[nH]nc(-c2ccc(O)c(O)c2O)c1Oc1ccccc1	42%*
CC1C2NC(=O)N(c3cccc(Cl)c3)C1(C)Oc1ccccc12 (stereo unspecified)	i
CCOC(=O)c1c(NC(=O)c2ccc(F)cc2)sc(C)c1C	i
CCOC(=O)C(Cc1ccc(O)cc1)NC1=CC(=O)C(=O)c2ccccc21 (stereo unspecified)	i
O=C(COc1ccc(Cl)cc1Cl)N[C@H]1C[C@H]2C(=O)NCC(=O)N2C1	i
COc1ccc(C(=O)c2cccc([N+](=O)[O-])c2)cc1	i
SMILES	ST2 IL33 inh
Cc1ccc2[nH]c(=O)nc(-c3ccccc3)c2c1	i
Cc1cc[n+](C2C(c3ccc([N+](=O)[O-])cc3)C(C#N)=C([S-])NC2(O)C2CC2)cc1 (stereo unspecified)	59%*
COCCNC(=O)c1ccc(/C=C2\Sc3ccccc3N(Cc3ccc(F)cc3)C2=O)cc1	i
Cc1nc2ccccc2c(=O)[nH]1	i
Cn1c(=O)c2cc(S(=O)(=O)N3CCN(c4ccccc4F)CC3)ccc2n(C)c1=O	i
Cc1cc(C)c(C(=O)c2ccc(C(=O)N3CCOCC3)cc2)c(C)c1	i
CC1=C(C(=O)Nc2ccc(C)cc2C)C(c2ccc(O)cc2)n2ncnc2N1 (stereo unspecified)	i
O=C(CSC1=Nc2ccccc2C2=NC(c3ccccc3)C(=O)N12)NCc1ccco1 (stereo unspecified)	i
N#Cc1nc(COc2ccccc2Cl)oc1N1CCC(C(N)=O)CC1	i
O=C1NC(=O)/C(=C\c2ccccc2OCc2ccccc2)S1	i
O=C1/C(=C/c2ccsc2)CS/C1=C\c1ccsc1	39%*
CCN(CC)C(=NS(=O)(=O)c1cc(C)ccc1C)c1ccccc1	i
Cc1ccc(-n2c(SCC(=O)Nc3cc(C)ccc3C)nc3c(c2=O)SCC3)cc1	i
Cc1ccc(C2CC(C(F)(F)F)n3ncc(C(=O)NCCN4CCOCC4)c3N2)cc1 (stereo unspecified)	i
COc1ccc(/C=C2\C(=O)N(c3ccc(Cl)c(C(=O)O)c3)N=C2C)cc1OC	i
COc1ccccc1N1C(=O)C2CC=CCC2C1=O (stereo unspecified)	i
COc1ccc(N2CN=c3s/c(=C\c4ccc(OC)c(OC)c4)c(=O)n3C2)cc1	35%*
Cc1ccccc1CSC1=NCCN1C(=O)Cc1cccs1	i
COc1cccc(NC(=O)NC[C@H]2O[C@@H](CO)[C@@H](O)[C@H]2N2CCN(c3ccccn3)CC2)c1	36%*
Cc1cc(NCCCN(C)C)n2c(nc3ccccc32)c1C#N	i
CC(=O)c1cccc(NC(=O)C(C)c2ccccc2)c1 (stereo unspecified)	i
COc1ccc(Cl)cc1NC(=O)c1cc(-c2ccco2)on1	i
Cc1ccc2sc(-c3ccc(N4C(=O)C5C6C=CC(C6)C5C4=O)cc3)nc2c1 (stereo unspecified)	i
Cc1oc(N=Cc2cn(Cc3ccccc3)c3ccccc23)c(C#N)c1C	46%*
Cc1onc(-c2c(Cl)cccc2Cl)c1C(=O)Nc1ccncc1	i
CC(=O)Nc1ccc(Nc2nc(C)cc(Nc3ccccc3)n2)cc1	i
Cc1ccccc1Nc1c(-c2cc(Br)ccc2O)nc2cnccn12	i
CC(=O)NCC1=CCCN(Cc2noc(-c3ccccc3)n2)C1	i
OCCn1c(-c2ccc(F)cc2)csc1=Nc1ccccc1	36%*
